Experimental data reported in the OligoGym collection.
Further: reference of the scale not given here.

Each sequence was assayed against SUN1 (assay: pooled miR-30 sensor sort-seq; sequence = guide strand). Settings: shRNA.
In the case of TTTTCTAATCCATAGACGGCGA, the sensor-assay potency score (higher = more potent) was -0.893.
In the case of TTGGAAAGCTGTGTCGTCGGGT, the sensor-assay potency score (higher = more potent) was 0.562.
TTTGTTGTTCTGGCCGCTCGGT showed a sensor-assay potency score (higher = more potent) of -0.815.
In the case of TTCTTCAGGGAGACAGCGCTGC, the sensor-assay potency score (higher = more potent) was -0.739.
TAGAATAAACTCTCGACACGGG showed a sensor-assay potency score (higher = more potent) of -0.0133.
TTTTGGTTTCGTAAGTTTCAGA gave a sensor-assay potency score (higher = more potent) of -0.848.
TTGTTGTTCTGGCCGCTCGGTT showed a sensor-assay potency score (higher = more potent) of -1.37.
Sequence TTCAGGGAGACAGCGCTGCTGG has a sensor-assay potency score (higher = more potent) of -1.01.
TTTGTTTGTGCTTCTGCGCTGT was tested, and the sensor-assay potency score (higher = more potent) was 0.665.
For TCGAGTCACAGCATCCTGCAGG, the sensor-assay potency score (higher = more potent) was -0.812.
For TTGTTTGTGCTTCTGCGCTGTT, the sensor-assay potency score (higher = more potent) was -0.561.

What follows are sequences tested against SURF1 in the same assay as above. Settings: shRNA.
TTTCTTAAACCACAGGTAGGAT showed a sensor-assay potency score (higher = more potent) of -0.803.
TTAAACCACAGGTAGGATGTAG showed a sensor-assay potency score (higher = more potent) of -0.235.
Sequence TTGAAATACTGCATTATCCAGG has a sensor-assay potency score (higher = more potent) of -0.184.
TTCCAGGTCTCGATAATGCCAG gave a sensor-assay potency score (higher = more potent) of -0.863.
TCTGTCAGCCTCACCATCCCAA gave a sensor-assay potency score (higher = more potent) of -0.843.
TACCAGTAGCACATGATCCAGC showed a sensor-assay potency score (higher = more potent) of -0.00567.
TAGGAATTTCTTAAACCACAGG gave a sensor-assay potency score (higher = more potent) of -0.992.
